VACV mCherry inh: qHTS for Stage-Specific Inhibitors of Vaccinia Orthopoxvirus: mCherry Reporter Primary qHTS; 310,000 tested, 0.63% active; Vaccinia virus mCherry reporter infection, fluorescence; Potency, µM (doses to about 36.5 µM), for the others: at the highest dose activity change, negative = inhibition, most hits filed as inhibitors; calls by dose curve; tested in A549 cells; further: on the % scale 0 is the no-effect control and ±100 the full control effect; nearly all actives have a fitted effect of over 35% in size
Pf growth 96h: Primary qHTS for delayed death inhibitors of the malarial parasite plastid, 96 hour incubation; 320,000 tested, 6.9% active; P. falciparum luciferase reporter growth, 96 h; Potency, µM (series often up to 28.7 µM), inactives show at the top dose activity change, negative = inhibition, usual class: inhibitors; further: on the % scale 0 is the no-effect control and ±100 the full control effect
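Compounds incubated with erythrocytes infected by luciferase-expressing P. falciparum (2% hematocrit, 0.05% parasitemia final) for 96 hours, 37 C in 5% CO2. Growth inhibition scored as decreased luciferase luminescence.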
NS1 function inh: qHTS Assay for Inhibitors of Influenza NS1 Protein Function; Potency, µM (highest dose often 46.1 µM), inactives show top-dose activity, positive = more growth; 270,000 tested, 0.4% active; calls by dose curve; further: actives are rising curves; nearly all actives have a fitted effect of over 50% in size
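A cell-based growth assay was used: compounds that relieve NS1-induced slow growth of budding yeast raise OD600. Assay medium was yeast nitrogen base with ammonium sulphate and -URA supplement, pH 6.0, with 2% galactose.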
Pf growth 48h: Primary qHTS for delayed death inhibitors of the malarial parasite plastid, 48 hour incubation; P. falciparum luciferase growth in erythrocytes, 48 h; Potency, µM (top dose mostly 28.7 µM), for inactives: at the top dose activity change, negative = inhibition, most hits filed as inhibitors; 310,000 tested, 5.9% active; AID 504832, 2011; further: on the % scale 0 is the no-effect control and ±100 the full control effect
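Firefly luciferase activity from engineered P. falciparum reports growth; inhibitors lower the luminescent signal. Cultures contained 2% hematocrit erythrocytes at 0.1% final parasitemia.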
VACV Venus inh: qHTS for Stage-Specific Inhibitors of Vaccinia Orthopoxvirus: Venus Reporter Primary qHTS. Vaccinia virus Venus reporter expression, fluorescence. Potency, µM (series often up to 36.5 µM), inactives show at the highest dose activity change, negative = inhibition, usual class: inhibitors. 330,000 tested, 0.46% active. AID 720580, 2013; calls by dose curve; tested in A549 cells; further: on the % scale 0 is the no-effect control and ±100 the full control effect; nearly all actives have a fitted effect of over 30% in size
HCV inh: qHTS Assay for Inhibitors of Hepatitis C Virus (HCV); Potency, µM (series often up to 41.8 µM), without a hit: at the highest dose activity change, negative = inhibition, hits mostly inhibitors; Huh7.5.1 HCVcc-Cre infection, luciferase reporter, 44 h; 340,000 tested, 3.4% active; further: on the % scale 0 is the no-effect control and ±100 the full control effect
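Reporter virus HCVcc-Cre (~0.5 moi) infects cells exposed to compound; seeding density 1,000 cells/well with 4 h settling beforehand. Luminescence, 15 sec read, taken 44 h post-infection following a 15 min RT substrate incubation.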
Starred values were filed as active, the others as inactive; i = inactive; ? = inconclusive; . = no result shown; [ ] = remark or other dose. Only some compounds are listed: those with a hit (about 11% of all), similar ones and a draw of the others. Unless noted, the call rests on the fitted dose curve; in most records, active means well fitted inhibition curve with a large enough effect; inconclusive means small, poorly fitted or top-dose-only effect, or another doubt; inactive means no such curve, though single readings can be large or run the other way. Potency means the concentration at half of the fitted maximal effect.

SMILES | VACV mCherry inh | Pf growth 96h | NS1 function inh | Pf growth 48h | VACV Venus inh | HCV inh
O=C(CSCC(=O)NC1CC1)Nc1ccc2ccccc2c1 | -2.5% | ? | -12.8% | 13.1µM* | -8.8% | 27.7%
COc1ccc(CNC(=O)C2CC(c3cccc([N+](=O)[O-])c3)=NO2)cc1 (stereo not given) | -26.2% | 131.2% | -46.7% | 78.0% | 0.8% | ?
COc1cc(NC(=O)CN2c3ccccc3CC2C)cc(OC)c1OC (stereo not given) | -9.1% | . | -2.1% | ? | -24.1% | ?
NC(N)=N/N=C/c1ccc(OCc2ccccc2)c(OCc2ccccc2)c1 | ? | ? | 13.6% | 0.522µM* | -14.8% | ?
COc1ccccc1C(c1nnnn1C(C)(C)C)N1CCCc2ccccc21 (stereo not given) | -3.0% | ? | 6.6% | ? | -12.1% | -27.7%
CCC(=O)N1CCN(c2ccc(Cl)cc2NC(=O)Cc2ccc(Cl)cc2)CC1 | -21.8% | 13.1µM* | 1.4% | . | -12.0% | .
CCC1CCCCN1C(=O)Cn1c(=O)n(CCC(=O)NCc2ccco2)c(=O)c2sccc21 (stereo not given) | -8.1% | 5.22µM* | 6.9% | -15.6% | -7.5% | 31.5%
CCN=c1scc(-c2ccccc2)n1/N=C/c1ccccn1 | 5.62µM* | -57.6% | -33.3% | 28.0% | 5.2% | ?
C=CCSc1nc(N)c(C(=O)Nc2ccccc2)cc1C#N | . | 7.0% | -55.3% | . | . | 3.55µM*
O=C(CN1CCN(C(=O)c2ccco2)CC1)Nc1ccc(Cl)c(S(=O)(=O)N2CCOCC2)c1 | i | -82.8% | . | 11.7µM* | -7.7% | -9.8%
COc1ccc(/C=C/C(=O)O)cc1 | -7.9% | 6.5% | . | 2.4% | -5.5% | 0.794µM*
COc1ccc(S(=O)(=O)c2cnc3ccccc3n2)cc1 | -19.1% | 13.1µM* | . | ? | -3.8% | 1.8%
C[C@]12c3[nH]c4ccc(Cl)cc4c3CCN1C(=O)[C@@H](CC(=O)NCCN1CCOCC1)C[C@@H]2C(=O)N1CCOCC1 | i | . | . | . | -16.5% | 2.3%
Cc1cc(C)n2nc(SCC(=O)c3cc(C)n(-c4cc(C)on4)c3C)nc2n1 | -6.6% | . | 2.4% | ? | ? | 4.47µM*
Cc1ccc2nc(Nc3nc(-c4ccccc4)cc(=O)[nH]3)nc(C)c2c1 | . | ? | 12.5% | ? | ? | ?
Cc1c(OC(C)C(=O)NCCN2CCOCC2)ccc2c3c(c(=O)oc12)CCCC3 (stereo not given) | . | ? | -8.5% | -18.6% | . | ?
CCOc1ccc(NC(=O)c2nnn(CC(=O)Nc3ccccc3OCC)c2N)cc1 | -28.1% | 186.9% | -11.5% | 10.0% | -15.1% | 11.2µM*
COc1ccc(-c2nc(SC(C)C(=O)NCC3CCCO3)n[nH]2)cc1 (stereo not given) | -11.2% | -9.0% | . | ? | -26.6% | ?
Oc1ccc(Br)cc1CNc1cccc2cccnc12 | ? | 9.28µM* | -115.5% | ? | -15.9% | 14.3%
CCc1ccc(CNC(=O)CSc2cc(=O)n(CC)c3ccccc23)cc1 | -19.5% | . | . | . | -6.7% | .
CCOC(=O)c1ccc(NC(=O)CCc2nc(-c3ccccc3Cl)no2)cc1 | . | -0.8%[5.75 µM] | -85.5% | -11.0% | . | 11.2µM*
CCN1CCN(C(=S)Nc2cccc(C(F)(F)F)c2)CC1 | -19.1% | 9.28µM* | -2.8% | 18.6% | -6.2% | -1.8%
CC(=O)Nc1ccc(NC(=O)c2cc(-c3cc(F)ccc3OCC3CCCO3)n[nH]2)cc1 (stereo not given) | 0.5% | . | . | . | -6.3% | .
COc1cnc(-c2ccccc2)nc1Oc1ccc(C(C)(C)C)cc1 | . | ? | 5.0% | ? | . | -0.4%
COc1ccccc1NC(=O)COC(=O)C1CCN(/C=C/C(=O)C(F)(F)F)CC1 | -3.7% | 14.3% | -2.4% | 2.0% | -11.3% | 30.2%
COc1ccc(Cc2nc3c4c(ncn3n2)Oc2c(ccc3ccccc23)C4c2ccc(OC)c(OC)c2)cc1 (stereo not given) | i | 1.85µM* | -1.4% | 2.62µM* | -9.3% | ?
NC(=O)c1nsc(C(=O)N(Cc2ccc(F)cc2)C(C(=O)NC2CCCC2)c2ccco2)c1N (stereo not given) | -20.2% | 47.7% | 9.2% | ? | -9.0% | -15.2%

Assay outcomes: PubChem BioAssay, National Center for Advancing Translational Sciences (NCATS)
